In all, about 39,000 compounds went through this assay and about 3,300 (8.5%) were called active. Many of the other results were omitted from the sample, so actives are more common in it than they were.
System: HepG2
Assay: cytotoxicity call (relative viability < 0.9)
Conditions: 10 µM

Structure (SMILES)	cytotoxicity call
C[C@@H]1CN([C@@H](C)CO)C(=O)CCCn2cc(nn2)CO[C@H]1CN(C)S(=O)(=O)c1cccc(C#N)c1	inactive
C[C@@H]1CCCCO[C@H](CN(C)Cc2ccccc2)[C@@H](C)CN([C@H](C)CO)C(=O)c2cc(NS(=O)(=O)c3ccc(Cl)cc3)ccc2O1	inactive
C[C@@H]1CN([C@@H](C)CO)S(=O)(=O)c2ccc(-c3ccncc3)cc2O[C@@H]1CN(C)C(=O)c1cccc(F)c1	inactive
O=C(Nc1ccc(-c2nc3cc(NC(=O)c4ccccc4Cl)ccc3o2)cc1)c1ccccc1Cl	active
C[C@@H]1CN([C@@H](C)CO)C(=O)c2cc(NC(=O)Nc3ccc(C(F)(F)F)cc3)ccc2O[C@@H](C)CCCCO[C@@H]1CN(C)S(=O)(=O)c1ccc(F)cc1	inactive
CC(C)CC#Cc1ccc2c(c1)O[C@H](CN(C)C(=O)Cc1ccccn1)[C@@H](C)CN([C@@H](C)CO)S2(=O)=O	inactive
C[C@@H]1CCCCO[C@H](CN(C)S(C)(=O)=O)[C@@H](C)CN([C@H](C)CO)C(=O)c2cc(NS(=O)(=O)c3cn(C)cn3)ccc2O1	inactive
Nc1ncn([C@@H]2O[C@H](CO)[C@@H](O)[C@H]2O)c(=O)n1	active
Cc1c(N2CCCC2)cc2c(c1-n1cccc1)C(C)(C)CC2(C)C	inactive
COc1cccc(S(=O)(=O)N[C@H]2C=C[C@@H](CC(=O)NC3CCC3)O[C@H]2CO)c1	inactive
C[C@@H]1CN([C@@H](C)CO)C(=O)Cc2cc(NC(=O)Nc3cccc4ccccc34)ccc2O[C@H]1CN(C)C(=O)Nc1ccc2c(c1)OCO2	inactive
CCCNC(=O)Nc1ccc2c(c1)OC[C@@H](C)N(Cc1ccc(-c3ccccn3)cc1)C[C@@H](C)[C@H](OC)CN(C)C2=O	inactive
C[C@@H]1CCCCO[C@@H](CN(C)C(=O)C2CCCCC2)[C@@H](C)CN([C@@H](C)CO)C(=O)c2cc(NC(=O)c3ccccc3)ccc2O1	inactive
CC(C)NC(=O)N(C)C[C@H]1OCCCC[C@H](C)Oc2ccc(NS(C)(=O)=O)cc2C(=O)N([C@H](C)CO)C[C@@H]1C	inactive
C[C@@H]1CCCCO[C@@H](CN(C)C(=O)Nc2ccc3c(c2)OCO3)[C@H](C)CN([C@H](C)CO)C(=O)c2cc(NS(=O)(=O)c3ccccc3)ccc2O1	inactive
COc1cccc(NC(=O)N2C[C@H](O)COC[C@@H]3O[C@@H](CC(=O)NCc4ccccc4F)CC[C@H]32)c1	inactive
Cc1noc(C)c1S(=O)(=O)Nc1ccc2c(c1)C(=O)N([C@H](C)CO)C[C@@H](C)[C@H](CN(C)C(=O)Nc1ccc(C(F)(F)F)cc1)OCCCC[C@@H](C)O2	active
CO[C@@H]1CN(C)C(=O)c2ccc(NS(C)(=O)=O)cc2OC[C@@H](C)N(C(=O)c2ccc3c(c2)OCO3)C[C@@H]1C	inactive
COc1ccc([Si](C)(C)[C@@H]2[C@@H](CCn3cc(CCO)nn3)O[C@]3(C(=O)N(Cc4cccc(N5C(=O)c6cccc7cccc5c67)c4)c4ccccc43)[C@H]2C)cc1	active
C[C@@H]1CN([C@@H](C)CO)C(=O)c2cc(NC(=O)Nc3ccc(C(F)(F)F)cc3)ccc2O[C@H]1CN(C)Cc1ccccc1	inactive
C[C@H]1CN([C@@H](C)CO)C(=O)c2cc(NC(=O)Nc3ccc(C(F)(F)F)cc3)ccc2O[C@H]1CN(C)S(=O)(=O)c1ccc(Cl)cc1	inactive
CC(=O)NCCCC[C@@H]1NC(=O)[C@@H]2C[C@H](C(=O)NCCCCN(C)C)[C@H](c3cccc(OCCO)c3)N2C1=O	inactive

Structure (SMILES)	cytotoxicity call
Cc1[nH]c(=O)[nH]c(=O)c1S(=O)(=O)N1CCC(C(=O)N[C@H](C)c2ccccc2)CC1	inactive
COc1ccc(NC(=O)Nc2cccc3c2O[C@@H](CN(C)Cc2ccc(-c4ccccc4)cc2)[C@@H](C)CN([C@@H](C)CO)C3=O)cc1	inactive
C[C@@H]1CCCCO[C@@H](CN(C)S(=O)(=O)c2ccc(Cl)cc2)[C@H](C)CN([C@@H](C)CO)C(=O)c2cc(NC(=O)c3ccncc3)ccc2O1	inactive
O=C(C[C@H]1CC[C@H]2[C@@H](COC[C@@H](O)CN2C(=O)c2ccc3c(c2)OCO3)O1)NC1Cc2ccccc2C1	inactive
C[C@@H]1CN([C@@H](C)CO)C(=O)Cc2cc(NC(=O)CCCCCC(=O)Nc3ccccc3N)ccc2O[C@@H]1CN(C)CC1CCCCC1	active
O=C(C[C@H]1CC[C@H]2[C@@H](COC[C@H](O)CN2S(=O)(=O)c2ccc(Cl)cc2)O1)N[C@H]1CCN(Cc2ccccc2)C1	inactive
C[C@@H]1CN([C@@H](C)CO)C(=O)c2cc(NS(=O)(=O)c3cccs3)ccc2O[C@H]1CN(C)Cc1ccncc1	inactive
C[C@H]1CN([C@@H](C)CO)C(=O)c2ccccc2-c2ccccc2CO[C@@H]1CN(C)Cc1ccccc1C(F)(F)F	inactive
C[C@H](CO)N1C[C@H](C)[C@H](CN(C)S(=O)(=O)c2cccs2)Oc2ccc(NC(=O)CCN3CCOCC3)cc2CC1=O	inactive
CNC[C@@H]1OCCCC[C@H](C)Oc2ccc(NC(=O)Nc3ccc(C(F)(F)F)cc3)cc2C(=O)N([C@@H](C)CO)C[C@@H]1C	inactive
C[C@@H]1CCCCO[C@@H](CN(C)S(C)(=O)=O)[C@H](C)CN([C@@H](C)CO)C(=O)c2cc(NS(=O)(=O)c3ccc(F)cc3)ccc2O1	inactive
CCC(C)C(=O)OC1CCC=C2C=CC(C)C(CCC3CC(O)CC(=O)O3)C21 (centres undefined)	active
Nc1cc(N)nc(SCCC(=O)O)n1	inactive
C[C@H](CO)N1C[C@H](C)[C@@H](CN(C)Cc2ccc(C(=O)O)cc2)Oc2ccc(NC(=O)c3ccncc3)cc2CC1=O	inactive
Cc1ccc(C(=O)C(C)CN2CCCCC2)cc1.Cl (centres undefined)	inactive
C[C@H]1CCCCO[C@@H](CN(C)Cc2ccncc2)[C@@H](C)CN([C@@H](C)CO)C(=O)c2cc(NC(=O)NC3CCCCC3)ccc2O1	inactive
C[C@@H]1CN([C@@H](C)CO)C(=O)c2cc(NC(=O)Nc3ccccc3)ccc2O[C@@H](C)CCCCO[C@@H]1CN(C)C(=O)Nc1ccccc1	inactive
Cc1noc(C)c1S(=O)(=O)Nc1ccc2c(c1)C(=O)N([C@H](C)CO)C[C@H](C)[C@@H](CN(C)C(=O)Nc1ccccc1)OCCCC[C@H](C)O2	inactive
COc1ccc2c(c1)OCc1c-2oc2cc(OC)ccc12	inactive
C[C@@H]1CN([C@@H](C)CO)C(=O)c2cc(NC(=O)Nc3ccc4c(c3)OCO4)ccc2O[C@H]1CN(C)Cc1ccc(Cl)c(Cl)c1	active
COCC(=O)Nc1ccccc1C(=O)O	inactive
C[C@H]1CN([C@@H](C)CO)C(=O)c2cc(C3=CCCC3)cnc2O[C@@H]1CN(C)S(=O)(=O)c1cn(C)cn1	inactive

Structure (SMILES)	cytotoxicity call
CC[C@@H](NC)C(=O)O	inactive
COc1ccc2cc(-c3cc(-c4cc(Cl)cc(Cl)c4)nn3[C@@H](C)c3ccc(C(=O)NCCC(=O)O)cc3)ccc2c1	inactive
CC(C)NC(=O)Nc1ccc2c(c1)CC(=O)N([C@H](C)CO)C[C@H](C)[C@H](CN(C)S(=O)(=O)c1ccc(Cl)cc1)O2	inactive
COc1ccc(S(=O)(=O)Nc2ccc3c(c2)C(=O)N([C@H](C)CO)C[C@H](C)[C@H](CN(C)Cc2ccc(-c4ccccc4)cc2)O3)cc1	inactive
CCS(=O)(=O)N1C[C@]2(CN(Cc3cc(ccc3F)F)C2)c2c(n(c3cc(ccc23)OC)C)[C@H]1CO	inactive
C[C@H]1CN([C@@H](C)CO)C(=O)Cc2cc(NC(=O)Nc3ccc(C(F)(F)F)cc3)ccc2O[C@H]1CN(C)Cc1ccc2c(c1)OCO2	inactive
CC(=O)OCCn1c(=O)[nH]c(=O)c2nsnc21	inactive
C[C@H]1CCCCO[C@H](CN(C)S(=O)(=O)c2cccs2)[C@@H](C)CN([C@@H](C)CO)C(=O)c2cc(NS(C)(=O)=O)ccc2O1	inactive
C[C@H](CO)N1C[C@H](C)[C@H](CN(C)CC2CCCCC2)OCCCC[C@H](C)Oc2ccc(NS(=O)(=O)c3ccccc3)cc2C1=O	inactive
C[C@H](CO)N1C[C@H](C)[C@@H](CN(C)C(=O)Nc2ccc(C(F)(F)F)cc2)Oc2c(NC(=O)Nc3cccc4ccccc34)cccc2C1=O	active
C[C@@H]1CCCCO[C@H](CN(C)C(=O)Nc2cccc3ccccc23)[C@H](C)CN([C@@H](C)CO)C(=O)c2cc(NC(=O)Nc3ccc(C(F)(F)F)cc3)ccc2O1	active
C[C@@H]1CN([C@@H](C)CO)C(=O)c2cc(NC(=O)Nc3ccccc3)ccc2O[C@@H]1CN(C)Cc1ccc(C(F)(F)F)cc1	active
CO[C@H]1CN(C)C(=O)c2cc(NC(=O)NC3CCCCC3)ccc2OC[C@H](C)N(CCc2ccccc2)C[C@@H]1C	inactive
NC(=O)NN=Cc1ccc([N+](=O)[O-])o1	active
Cc1cc(C(=O)NCc2cc3n(n2)CCN(S(C)(=O)=O)C3)nc(C)n1	inactive
C[C@@H]1CCCCO[C@H](CN(C)C(=O)Nc2cccc3ccccc23)[C@@H](C)CN([C@H](C)CO)C(=O)c2cc(NC(=O)CCC(F)(F)F)ccc2O1	inactive
C[C@H](CO)N1C[C@H](C)[C@H](CN(C)C(=O)Nc2ccc(F)cc2)OCCCC[C@H](C)Oc2ccc(NC(=O)c3ccccc3)cc2C1=O	inactive
C[C@@H]1CN([C@H](C)CO)C(=O)Cc2cc(NC(=O)Nc3cccc4ccccc34)ccc2O[C@H]1CN(C)C(=O)Nc1ccc(C(F)(F)F)cc1	inactive
O=C(C[C@@H]1CC[C@@H](NS(=O)(=O)c2ccccc2)[C@@H](CO)O1)NCc1ccncn1	inactive
COc1ccc([Si](C)(C)[C@H]2[C@H](CCO)O[C@@]3(C(=O)N(Cc4cccc(N(C=O)c5ccccc5)c4)c4ccccc43)[C@@H]2C)cc1	active
